Values joined by “and” are separate entries in the source; they are usually repeats but may differ in a detail not shown here. Equal values may be shown once. Inconclusive results are not listed. More than one record can exist for a structure, and the calls need not agree. A number with no mark means an inactive call. Active and inactive are the calls of the source. Calls come from the whole dose curve; as a rule, active = well fitted inhibition curve with a large enough effect; inconclusive = small, poorly fitted or top-dose-only effect; inactive = flat fitted curve, though single readings scatter.
Key:
[1] = Drug repurposing screens with cells derived from glioblastoma tumor samples (AID 1345199); conditions: GBM patient neurospheres viability, ATP luminescence, 48 h; note: nearly all actives have a fitted effect of over 40% in size
In short: (§1)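 Four patient lines of CD133+ GBM neurospheres were screened at several concentrations; hits were retested in those lines plus three slower-growing GBM lines, using 48-hour treatment and ATP-based viability.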

astro = control astrocytes; test: as above; conditions: viability, ATP luminescence, 48 h; series mostly up to 45.9 µM
In short: as §1

[2] = at 45.9 µM (top of the series), tumour line B
[3] = at 45.9 µM (top of the series), tumour line D
[4] = at 46 µM (top of the series), tumour line A
[5] = at 46.1 µM (top of the series), tumour line C
% is set by controls: 0 for no effect and ±100 for the full control effect; potency is the fitted concentration of half-maximal effect.

Compound	activity, negative = cell killing [1, 2]	activity, negative = cell killing [1, 3]	activity, negative = cell killing [1, 4] [%]	activity, negative = cell killing [1, 5]	Potency (astro)	Potency ([1]; tumour line A)
O=C1O[C@@H]2[C@@H](O)[C@H](O)O[C@@H]2[C@H]1O	-11.2%	-1.84%	-28.6	-14%	inactive	–
CS(=O)(=O)Nc1cc2occ(NC=O)c(=O)c2cc1Oc1ccccc1	-8.06%	-12.9%	-16.3	0.0891%	inactive	–
O=c1[nH]cnc2[nH]cc(CN3CCCCC3)c12	-5.2%	-0.491%	2.77	-8.31%	inactive	–
NCCCC[C@H](NC(=O)[C@@H]1CCCN1C(=O)[C@@H]1CSSC[C@H](N)C(=O)N[C@@H](Cc2ccc(O)cc2)C(=O)N[C@@H](Cc2ccccc2)C(=O)N[C@@H](CCC(N)=O)C(=O)N[C@@H](CC(N)=O)C(=O)N1)C(=O)NCC(N)=O	-6.49% and -12.6%	-7.59% and -12.4%	-33.8	13.1%	inactive	–
O=C(O)c1cc2ccccc2c(Cc2c(O)c(C(=O)O)cc3ccccc23)c1O	5.19%	-18.5%	-27.5	-1.97%	–	–
CCCCCCCCCCCCCCCCCC(=O)[O][Al]	-8.38%	-6.36%	-12.4	-6.43%	inactive	–
NCCCC(=O)O	-13.9%	-9.35%	3.28	-16.7%	inactive	–
CCC(=O)O	6.59%	-5.65%	-7.77	7.14%	inactive	–
CC(C)(S)C(=O)N[C@@H](CS)C(=O)O	-12.3% and -6.78%	-24.6% and -16.1%	–	-15.9% and -10.8%	inactive	39.8 µM (active)
CN1CCN(C2=Nc3ccccc3Cc3ccccc32)CC1	-12%	-12.4%	–	-28.3%	inactive	31.6 µM (active)
OCC(O)COc1ccc(Cl)cc1 (stereo not given)	-4.12%	-2.58%	-5.56	-6.48%	inactive	–
CCN(CC)c1ccc(N=Nc2ccc(S(=O)(=O)N(C)C)cc2)c(S(=O)(=O)NCC[n+]2ccccc2)c1	-13%	-3.67%	–	-10.2%	inactive	35.5 µM (active)
NCCCC[C@H](NC(=O)[C@@H]1CCCN1C(=O)[C@@H]1CSSC[C@H](N)C(=O)N[C@@H](Cc2ccccc2)C(=O)N[C@@H](Cc2ccccc2)C(=O)N[C@@H](CCC(N)=O)C(=O)N[C@@H](CC(N)=O)C(=O)N1)C(=O)NCC(N)=O	-4.48%	-4.17%	-29.5	-22.2%	inactive	–
O=S(=O)(O)Oc1ccc(C(c2ccc(OS(=O)(=O)O)cc2)c2ccccn2)cc1	0.447%	-9.15%	21.1	10.6%	inactive	–
O=P(O)(O)OC(CO)CO	-13.5%	14.6%	-6.76	3.76%	inactive	–
C[C@H]1C[C@H]2[C@@H]3CCC4=CC(=O)C=C[C@]4(C)[C@@]3(F)[C@@H](O)C[C@]2(C)[C@@]1(O)C(=O)CCl	1.74%	-15.9%	–	12.3%	inactive	35.5 µM (active)
C=C1CC2C3CCC4=CC(=O)C=C[C@]4(C)[C@@]3(F)[C@@H](O)C[C@]2(C)[C@@]1(O)C(=O)COC(C)=O (stereo not given in full)	-0.0683%	11.1%	-20	-4.46%	inactive	–
COc1cc2c(c(OC)c1OC)-c1c(cc3c(c1OC)OCO3)C[C@@H](C)[C@](C)(O)C2	-5.29% and -6.75%	-7.05% and -25.9%	-25	-33.4% and -14.4%	inactive	22.4 µM (active)
